Rows were chosen to be rich in hits. Some 3.5% of all compounds tested hit in one or more screens of this group.
GDH-TPI counter = inhibits GDH-TPI coupling enzymes, artifact for Mtb FBA screen; GDH-TPI coupled enzyme counterscreen, NADH absorbance; inhibition, % at 4.8 µM; 1.2% of 360,000 active; in the data active = inhibition above about 30%;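 also: 0% = DMSO wells and 100% = wells lacking the enzyme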
Mtb UGM inh = blocks M. tuberculosis UGM enzyme; inhibition, % at 10 µM; purified UGM, fluorescence polarization probe displacement; P9WIQ1; 0.06% of 320,000 active; in the data active = inhibition above about 10%, passing the limit was not always enough
Mtb FBA inh = Mtb fructose-bisphosphate aldolase inhibition; AID 588726; inhibition, % at 1 µM; purified M. tuberculosis FBA, fluorescence read-out; 2.3% of 360,000 active; P9WQA3; in the data active = inhibition above about 27%;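 also: 0% = vehicle and 100% = reference inhibitor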
Target sequence (P9WQA3 whole entry, looked up): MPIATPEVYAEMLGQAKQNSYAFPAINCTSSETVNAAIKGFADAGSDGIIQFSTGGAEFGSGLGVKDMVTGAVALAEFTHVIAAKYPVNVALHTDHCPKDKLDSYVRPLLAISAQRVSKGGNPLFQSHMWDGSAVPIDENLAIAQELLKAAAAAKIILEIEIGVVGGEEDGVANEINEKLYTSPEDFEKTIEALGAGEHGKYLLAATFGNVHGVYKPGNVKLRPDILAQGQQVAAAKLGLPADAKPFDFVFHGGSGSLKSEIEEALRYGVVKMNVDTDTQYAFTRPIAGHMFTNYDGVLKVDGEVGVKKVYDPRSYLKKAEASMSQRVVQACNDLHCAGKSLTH
Rv3671c protease = inhibits the M. tuberculosis serine protease Rv3671c. P9WHR9. AID 2606. inhibition, % at 5.96 µM. 0.048% of 320,000 active; in the data active = inhibition above about 38%;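 also: extracellular domain of Rv3671c used as enzyme; 0% = enzyme with DMSO and 100% = no enzyme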
The depositor's hits bear a star.

Results for COc1cccc(C(=O)Nc2nnc(-c3ccccc3)s2)c1 ?
GDH-TPI counter: 36*; Mtb UGM inh: -4; Mtb FBA inh: 19

Results for O/N=C/c1ccc2cccc(OCc3ccccc3)c2n1 ?
GDH-TPI counter: 3; Mtb UGM inh: 1; Mtb FBA inh: 22; Rv3671c protease: -51

Results for COc1ccc(-c2nc(C#N)c(N3CCCCCC3)o2)cc1 ?
GDH-TPI counter: 17; Mtb UGM inh: -2; Mtb FBA inh: 194*; Rv3671c protease: -12

How did CCN(C[C@H]1N[C@@](CC)(C(=O)OC)[C@H]2C(=O)N(C)C(=O)[C@@H]12)S(=O)(=O)c1ccc(F)cc1 do in these assays?
GDH-TPI counter: 0; Mtb UGM inh: 1; Mtb FBA inh: -2; Rv3671c protease: 3

What do the screens show for `COc1ccc2c(c1)c(C(=O)N/N=C/c1ccc(Br)cc1)c(C)n2C`?
GDH-TPI counter: 22; Mtb UGM inh: -2; Mtb FBA inh: -3; Rv3671c protease: 2

What do the screens show for `COc1ccc(CCNC(=O)c2ccccc2C(=O)NCCc2ccc(OC)cc2)cc1`?
GDH-TPI counter: 4; Mtb UGM inh: 2; Mtb FBA inh: -2; Rv3671c protease: -7

What do the screens show for `CCc1ccc(C2=NN(c3ccc(S(N)(=O)=O)cc3)C(c3ccc(F)cc3)C2)cc1` (centres undefined)?
GDH-TPI counter: 11; Mtb UGM inh: 1; Mtb FBA inh: active; Rv3671c protease: 7

Results for O=C(Cc1ccccc1)Nc1ccc2oc(=O)ccc2c1 ?
GDH-TPI counter: 6; Mtb UGM inh: -3; Mtb FBA inh: 2; Rv3671c protease: 5

How did C=C1CC(COc2ccc3c(C)c(Cl)c(=O)oc3c2)(c2ccccc2)OC1=O (centres undefined) do in these assays?
GDH-TPI counter: 19; Mtb FBA inh: 121*

How did NC(=O)C1CCN(C(=O)COc2ccc3c(c2)oc(=O)c2ccccc23)CC1 do in these assays?
GDH-TPI counter: 8; Mtb UGM inh: 5; Mtb FBA inh: 112*; Rv3671c protease: 7

How did O=C(CN1C(=O)c2ccccc2S1(=O)=O)Nc1cccc(S(=O)(=O)N2CCCCC2)c1 do in these assays?
GDH-TPI counter: 4; Mtb UGM inh: -3; Mtb FBA inh: 1; Rv3671c protease: -12

What do the screens show for `Cc1cc(OCC(=O)O)c2c3c(c(=O)oc2c1)CCCC3`?
GDH-TPI counter: 6; Mtb UGM inh: 3; Mtb FBA inh: 185*; Rv3671c protease: 1

What do the screens show for `CC1(C)Cc2c(c(=S)nc(-c3ccccc3)n2CCN2CCOCC2)CO1`?
GDH-TPI counter: 51*; Mtb UGM inh: -2; Mtb FBA inh: 2; Rv3671c protease: 2

What do the screens show for `COc1ccccc1NC(=O)C1CCN(C(=O)c2ccco2)CC1`?
GDH-TPI counter: -2; Mtb UGM inh: 1; Mtb FBA inh: -4; Rv3671c protease: 6

What do the screens show for `Cc1ccc(S(=O)(=O)Nc2nc3ccccc3nc2NCc2ccco2)cc1`?
GDH-TPI counter: 32*; Mtb UGM inh: 4; Mtb FBA inh: 22; Rv3671c protease: 7

How did CCC(C)NC(=O)Cc1c(C)c2cc3c(cc2oc1=O)OC(C)(C)CC3 (centres undefined) do in these assays?
GDH-TPI counter: 17; Mtb UGM inh: 2; Mtb FBA inh: 189*; Rv3671c protease: 11

What do the screens show for `CNc1cncc(-c2ccc(CN3CCOCC3)cc2)n1`?
GDH-TPI counter: 12; Mtb FBA inh: active

Results for Cc1ccc2nc(-c3ccc(NS(=O)(=O)c4ccc(F)c(F)c4)cc3)sc2c1 ?
GDH-TPI counter: 28; Mtb UGM inh: 1; Mtb FBA inh: active; Rv3671c protease: -174

Results for CN1C(=O)C(=O)/C(=C(/O)c2ccccc2)C1c1ccc([N+](=O)[O-])cc1 (centres undefined) ?
GDH-TPI counter: 30; Mtb UGM inh: 0; Mtb FBA inh: 1; Rv3671c protease: 2

What do the screens show for `O=C(CN(Cc1ccccc1)C(=O)CNS(=O)(=O)c1ccc(F)cc1)NCc1ccco1`?
GDH-TPI counter: -3; Mtb UGM inh: -2; Mtb FBA inh: 19; Rv3671c protease: 0

How did COc1cc2sc3cc(NCc4ccc5c(c4)OCO5)ccc3c(=O)c2cc1OC do in these assays?
GDH-TPI counter: 20; Mtb UGM inh: -2; Mtb FBA inh: 18; Rv3671c protease: -13

How did Cc1cccc2nc(-c3cccnc3)c(Nc3ccccc3)n12 do in these assays?
GDH-TPI counter: -2; Mtb UGM inh: 0; Mtb FBA inh: 1; Rv3671c protease: 6

Results for C=CCn1c(O)c(N=NC(=O)C(O)c2ccccc2)c2ccccc21 (centres undefined) ?
GDH-TPI counter: 39*; Mtb UGM inh: 2; Mtb FBA inh: 3; Rv3671c protease: -1

What do the screens show for `O=C(O)Cn1cc(/C=N/NC(=O)c2cc3cc(Br)ccc3o2)c2ccccc21`?
GDH-TPI counter: 48*; Mtb UGM inh: 4; Mtb FBA inh: 1; Rv3671c protease: 8

How did Cc1c(NC(=O)c2ccc(=O)oc2)c(=O)n(-c2ccccc2)n1C do in these assays?
GDH-TPI counter: 33*; Mtb UGM inh: 0; Mtb FBA inh: -1; Rv3671c protease: -3

What do the screens show for `C=CCn1c(N)cc(=O)nc1SC(C)C(=O)Nc1ccc(C(=O)OCC)cc1` (centres undefined)?
GDH-TPI counter: 9; Mtb UGM inh: 0; Mtb FBA inh: 0; Rv3671c protease: -8

What do the screens show for `CC(=O)Nc1cccc(S(N)(=O)=O)c1C`?
GDH-TPI counter: 5; Mtb UGM inh: 1; Mtb FBA inh: 0; Rv3671c protease: -4

What do the screens show for `COC(=O)c1ccc(CC(=O)c2ccc(O)cc2O)o1`?
GDH-TPI counter: 33*; Mtb UGM inh: 2; Mtb FBA inh: -3; Rv3671c protease: -3

What do the screens show for `Cn1nccc1C(=O)Nc1cccc(S(=O)(=O)N2CCOCC2)c1`?
GDH-TPI counter: 1; Mtb UGM inh: 0; Mtb FBA inh: 0; Rv3671c protease: -1

How did O=C1/C(=C/c2ccc3c(c2)OCO3)Oc2cc(OCC(=O)N3CCC[C@H]3C(=O)O)ccc21 do in these assays?
GDH-TPI counter: 14; Mtb UGM inh: -1; Mtb FBA inh: -4; Rv3671c protease: 2

How did CCC1=[N+](CC(=O)c2ccc(C)cc2)CCn2cccc21 do in these assays?
GDH-TPI counter: 35*; Mtb UGM inh: 2; Mtb FBA inh: 3; Rv3671c protease: 7

What do the screens show for `CCc1ccc(OCC(=O)Nc2nnc(C3CCCC3)s2)cc1`?
GDH-TPI counter: -2; Mtb UGM inh: -1; Mtb FBA inh: 4; Rv3671c protease: 1

Results for Cc1ccc(OCC(=O)N/N=C/c2cc([N+](=O)[O-])ccc2N2CCCCC2)cc1 ?
GDH-TPI counter: 12; Mtb UGM inh: 1; Mtb FBA inh: -1; Rv3671c protease: 6

How did COCc1cc(=O)n2c([nH]c3ccccc32)c1C#N do in these assays?
GDH-TPI counter: 19; Mtb UGM inh: 1; Mtb FBA inh: active; Rv3671c protease: 2

How did COc1ccc(CCNc2oc(COc3ccc(F)cc3)nc2C#N)cc1 do in these assays?
GDH-TPI counter: -1; Mtb UGM inh: 0; Mtb FBA inh: -3; Rv3671c protease: -2

Results for C=CCN=C1S/C(=C\N(C)C)C(=O)N1S(=O)(=O)c1ccc(C)cc1 ?
GDH-TPI counter: 36*; Mtb UGM inh: 1; Mtb FBA inh: -3; Rv3671c protease: 2

High-throughput results (PubChem BioAssay)
